Compounds with a hit are over-represented: about 6.7% of the library has one in this group of screens.
T cruzi growth-1: T. cruzi intracellular proliferation inhibitors, primary screen, cell-based, beta-gal Tulahuen parasites, NIH3T3 host, luminescence; T. cruzi beta-gal in NIH3T3, GalScreen luminescence, 90 h; inhibition, % at 8.34 µM; actives 5.9% (n = 77,000);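 active = mean inhibition above about 93%, with at least 55% of replicates each passing it, limit read from the data, passing the limit was not always enough; inconclusive = only one of those two conditions holds; inactive = neither condition holds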
Pf Dd2 inh: P. falciparum Dd2 growth inhibitors, primary screen, SYBR Green fluorescence, single dose replicates | 72 h; stronger effect = lower value | activity change, % at 10 µM | actives 2.3% (n = 94,000) | AID 1159554, 2015; in the data active = activity change below about -80%; inconclusive = no clear call, values can overlap the other calls
C diff growth: C. difficile growth inhibitors, primary screen, HTS; Clostridium difficile clinical isolate growth, OD600, 24 h; stronger effect = lower value; growth activity, negative = inhibition, % at 16 µg/mL (by protocol); actives 0.25% (n = 86,000); AID 1259249, 2017;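 active = mean growth activity at or below -80% and every replicate also at or below -80%; inconclusive = mean at or below -80% but some replicate above -80%; inactive = mean growth activity above -80%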;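 note: 0% = DMSO wells and -100% = levofloxacin 16 µg/mL wells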
T cruzi growth-2: T. cruzi intracellular proliferation inhibitors, confirmation, cell-based, NIH3T3 host, beta-gal parasite, luminescence, cherry-pick. T. cruzi beta-gal in NIH3T3, GalScreen luminescence, 90 h. shares compounds with T cruzi growth-1. inhibition, % at 8.35 µM. actives 72% (n = 5,600). AID 651739, 2012;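 active = mean replicate inhibition above about 95% and at least 55% of replicates individually reaching it, limit read from the data; inconclusive = only one of the two criteria is met; inactive = neither criterion is met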
T cruzi growth-3: inhibitors of intracellular T. cruzi replication, confirmation, NIH3T3 host cells, beta-gal parasites, cherry-pick, set 2. shares compounds with T cruzi growth-1. T. cruzi beta-gal in NIH3T3, GalScreen luminescence, 90 h. inhibition, % at 2.09 µM. actives 21% (n = 5,600). AID 651740, 2012;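 active = mean inhibition above about 95%, with at least 55% of replicates also reaching it, limit read from the data; inconclusive = meets just one of the two conditions; inactive = meets neither condition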;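 note: plate controls were neutral control median for no effect and positive control median for full effect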
3T3 cytotox: cytotoxicity in mouse NIH/3T3 fibroblasts, confirmation, cytotoxicity control for T. cruzi proliferation inhibitor project, cell-based, cherry-pick, single point; shares compounds with T cruzi growth-1; NIH/3T3 viability, CellTiter-Glo ATP luminescence, 90 h; cytotoxicity (signal decrease), % at 8.35 µM; actives 14% (n = 5,600); AID 651742, 2012;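 active = mean signal decrease across replicates above about 35% based on untreated-well scatter, with enough replicates individually passing, limit read from the data; inconclusive = no rule stated though some were filed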;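 note: 0% = median of neutral control wells and 100% = median of positive control wells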
3T3 cytotox 2: NIH/3T3 fibroblast cytotoxicity, confirmation, cytotoxicity control, cell-based, cherry-pick, single point, set 2; actives 56% (n = 5,600); inhibition, % at 24.9 µM; NIH/3T3 viability, CellTiter-Glo ATP luminescence, 90 h; shares compounds with T cruzi growth-1;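 active = mean loss of cell viability signal at or above a set limit, and enough replicates individually reaching it; inconclusive = meets only the mean limit or only the replicate share; inactive = meets neither condition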;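 note: 0% = median of neutral control wells and 100% = median of positive control wells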
The depositor's hits bear a star; ? = inconclusive; nt = not tested or not shown.

SMILES	T cruzi growth-1	Pf Dd2 inh	C diff growth	T cruzi growth-2	T cruzi growth-3	3T3 cytotox	3T3 cytotox 2
O=C(C[C@@H]1C=C[C@H](NC(=O)Nc2ccc3c(c2)OCO3)[C@@H](CO)O1)NCc1ccc(F)cc1	8	5	1	nt	nt	nt	nt
Cc1cccc(-c2ccc([C@H]3[C@@H](CO)N4CCCCN(C(=O)c5cccnc5)C[C@@H]34)cc2)c1	?	26	-10	108*	42	36*	22
COc1ccc(S(=O)(=O)N(C)C[C@@H]2OCCCC[C@@H](C)Oc3ccc(NC(=O)C4CCCCC4)cc3C(=O)N([C@@H](C)CO)C[C@@H]2C)cc1	99*	-80	-2	94	57	12	72*
COc1ccc(S(=O)(=O)N2CCCCN3[C@H](CO)[C@@H](c4ccc(C#CC5CC5)cc4)[C@@H]3C2)cc1	117*	2	-5	109*	88	19	55*
C[C@@H]1CN([C@@H](C)CO)C(=O)c2cccc(NC(=O)NC3CCCCC3)c2O[C@@H]1CN(C)Cc1ccccc1	-97	-39	-3	nt	nt	nt	nt
CN1C(=O)c2cc(NC(=O)Nc3cccc(Cl)c3)ccc2OC[C@H]2O[C@@H](CC(=O)O)CC[C@@H]21	6	10	-3	nt	nt	nt	nt
CCS(=O)(=O)NCC[C@H]1CC[C@H](NS(=O)(=O)c2cccc(F)c2)[C@H](CO)O1	-69	-6	4	nt	nt	nt	nt
C[C@H](CO)N1C[C@H](C)[C@H](CN(C)Cc2ccc(-c3ccccc3)cc2)Oc2c(NC(=O)Nc3ccc4c(c3)OCO4)cccc2C1=O	46	-2	3	nt	nt	nt	nt
COCCNC(=O)C[C@H]1CC[C@@H]2[C@H](COC[C@@H](O)CN2C(=O)Nc2ccc3c(c2)OCO3)O1	-65	1	-2	nt	nt	nt	nt
C[C@H](CO)N1C[C@H](C)[C@@H](CN(C)C(=O)Nc2ccc(C(F)(F)F)cc2)Oc2ccc(NS(=O)(=O)c3ccc(Cl)cc3)cc2CC1=O	-4	-8	9	nt	nt	nt	nt
O=C(Nc1ccccc1)N1CCCCN2[C@H](CO)[C@@H](c3ccc(C#CC4CC4)cc3)[C@@H]2C1	86	-9	18	nt	nt	nt	nt
C[C@H](CO)N1C[C@H](C)[C@H](CN(C)Cc2ccc3c(c2)OCO3)OCCCC[C@H](C)Oc2ccc(NC(=O)Nc3cccc4ccccc34)cc2C1=O	107*	2	nt	104*	97*	23	45*
O=C(c1ccc2c(c1)OCO2)N1CC(=O)N2[C@H](CO)[C@@H](c3ccc(C#CCC4CCCC4)cc3)[C@H]2C1	nt	-17	4	nt	nt	nt	nt
COc1ccc(CN(C)C[C@@H]2OCCCC[C@H](C)Oc3ccc(NC(=O)C4CCCCC4)cc3C(=O)N([C@@H](C)CO)C[C@@H]2C)cc1	69	-62	nt	nt	nt	nt	nt
COc1ccccc1S(=O)(=O)N(C)C[C@@H]1Oc2cc(C#CCC3CCCC3)ccc2S(=O)(=O)N([C@@H](C)CO)C[C@@H]1C	nt	-57	6	nt	nt	nt	nt
O=C(c1ccccn1)N1CC(=O)N2[C@@H](CO)[C@H](c3ccc(C#Cc4ccccc4)cc3)[C@@H]2C1	nt	11	-6	nt	nt	nt	nt
COc1cc(CN2CC3(CCN(C(=O)Nc4c(C)noc4C)CC3)c3c([nH]c4cc(OC)ccc34)[C@@H]2CO)cc(OC)c1	nt	-30	3	nt	nt	nt	nt
C[C@@H]1CCCCO[C@H](CN(C)S(=O)(=O)c2ccccc2)[C@H](C)CN([C@H](C)CO)C(=O)c2cc(NC(=O)Nc3ccc(C(F)(F)F)cc3)ccc2O1	87	-72	-7	nt	nt	nt	nt
C[C@H](CO)N1C[C@H](C)[C@@H](CN(C)Cc2ccc(Cl)c(Cl)c2)Oc2ccc(NC(=O)Cc3ccccc3)cc2C1=O	107	-13	4	nt	nt	nt	nt
O=C(Nc1cc(F)ccc1F)N1CCCCN2[C@H](CO)[C@H](c3ccc(-c4cncnc4)cc3)[C@@H]2C1	115*	21	-4	54	31	23	19
C[C@H]1CN([C@@H](C)CO)C(=O)c2cccc(NC(=O)Nc3ccc(C(F)(F)F)cc3)c2O[C@H]1CN(C)C(=O)Nc1cccc2ccccc12	101*	-39	2	93	112*	63*	105*
CCCC#Cc1ccc([C@@H]2[C@@H](C#N)N(C(=O)C3CCCC3)[C@H]2CO)cc1	102*	-23	-5	96*	102*	24	39*
COCC(=O)N(C[C@H]1N[C@@H](CO)[C@@H]1c1ccc(C2=CCCC2)cc1)C(C)C	33	-18	4	nt	nt	nt	nt
C[C@H](CO)N1C[C@H](C)[C@@H](CN(C)C(=O)Nc2ccc(C(F)(F)F)cc2)OCCCC[C@H](C)Oc2ccc(NC(=O)Cc3ccccc3)cc2C1=O	128*	-85*	-2	108*	110*	13	?
C[C@@H]1CN([C@H](C)CO)C(=O)c2cccc(NC(=O)C3CCOCC3)c2O[C@H]1CN(C)Cc1ccc(Oc2ccccc2)cc1	?	-39	-2	102*	52	27	4
SMILES	T cruzi growth-1	Pf Dd2 inh	C diff growth	T cruzi growth-2	T cruzi growth-3	3T3 cytotox	3T3 cytotox 2
O=C(c1cccc(F)c1)N1CC2(C1)[C@H](c1ccccc1)[C@@H](CO)N2C(=O)C1CCC1	nt	-2	-5	nt	nt	nt	nt
COc1ccc(S(=O)(=O)N(C)C[C@@H]2Oc3ccc(NC(=O)C4CCCCC4)cc3CC(=O)N([C@H](C)CO)C[C@H]2C)cc1	44	-15	-5	nt	nt	nt	nt
C[C@@H]1CN([C@@H](C)CO)S(=O)(=O)c2ccc(C#C[C@@H](C)O)cc2O[C@@H]1CN(C)Cc1ccc(-c2ccccc2)cc1	93	-15	3	nt	nt	nt	nt
N#C[C@@H]1[C@@H](c2ccc(C#CC3CC3)cc2)[C@H](CO)N1S(=O)(=O)c1ccccc1	96*	-64	0	?	102*	7	?
C[C@H](CO)N1C[C@H](C)[C@H](CN(C)Cc2ccc(C(=O)Nc3ccccc3N)cc2)Oc2c(NC(=O)C3CCOCC3)cccc2C1=O	86	-14	-2	nt	nt	nt	nt
N#C[C@@H]1[C@@H](c2ccc(-c3ccncc3)cc2)[C@@H](CO)N1C(=O)C1CCC1	-1	20	6	nt	nt	nt	nt
O=C(Nc1ccc(F)cc1)N1CCCCN2[C@H](C1)[C@@H](c1ccc(-c3cccc(F)c3)cc1)[C@@H]2CO	56	11	50	nt	nt	nt	nt
C[C@H]1CN([C@@H](C)CO)C(=O)c2cc(C3=CCCC3)cnc2O[C@@H]1CN(C)C(=O)Nc1ccc(F)cc1	nt	-74	-13	nt	nt	nt	nt
CCCNC(=O)N(C)C[C@H]1Oc2cc(-c3ccncc3)ccc2S(=O)(=O)N([C@@H](C)CO)C[C@@H]1C	97*	-30	0	?	13	-17	?
